Screening results from PubChem.
ALOX12 inh: blocks human arachidonate 12S-lipoxygenase | P18054 | purified 12hLO, xylenol orange hydroperoxide absorbance | Potency, µM (highest dose often 108 µM), for inactives: at the top dose activity change, negative = inhibition, usual class: inhibitors | 1.1% of 580,000 active; also: % is scaled to controls: 0 for no effect and ±100 for the full control effect
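Hydroperoxide product was detected by ferrous iron/xylenol orange as the 573 to 405 nm absorbance ratio. Arachidonic acid at 40 uM (final) was turned over for 30 min at room temperature by 150 nM human 12hLO, pH 7.0 Hepes buffer, after 15 min compound preincubation.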
Anesthetic bind: binds horse apoferritin like a general anesthetic; P02791; apoferritin/1-aminoanthracene competitive binding, fluorescence; Potency, µM (top dose mostly 77.5 µM), without a hit: at the top dose activity change, negative = displacement, actives largely listed as inhibitors; 0.074% of 350,000 active; also: % is scaled to controls: 0 for no effect and ±100 for the full control effect; nearly all actives have a fitted effect of over 20% in size
Target sequence (P02791 2-175 limits assumed): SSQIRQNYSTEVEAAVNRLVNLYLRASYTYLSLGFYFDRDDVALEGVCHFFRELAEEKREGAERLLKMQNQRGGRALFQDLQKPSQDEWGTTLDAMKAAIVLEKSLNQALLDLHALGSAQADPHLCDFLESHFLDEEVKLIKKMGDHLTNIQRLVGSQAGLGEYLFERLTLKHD
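Horse-spleen apoferritin (10 uM) was mixed with 50% saturated 1-aminoanthracene in PBS, exposed to compounds for 10 min at room temperature, and read for fluorescence (ex 380 nm, em 535 nm). Competitive displacement was fitted with a four-parameter Hill equation.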
BCR signal inh: chronic active BCR signaling inhibition | ABC-DLBCL IkBa-CBG/CBR reporter, luminescence ratio, 4 h | Potency, µM (doses to about 46.1 µM), for inactives: at the top dose activity change, negative = inhibition, most hits filed as inhibitors | 0.05% of 340,000 active | AID 493014; active = well fitted inhibition curve with a large enough effect in the signal ratio, with a control signal flat, not every such curve was filed as active; inconclusive = small, poorly fitted or top-dose-only effect, or effect the other way, or a change in a side signal; the % refers to the signal ratio;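 also: plate controls were basal doxycycline-induced cells for no effect and cells given 10 µM MG132 for full effect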
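TMD8 human ABC-DLBCL cells with doxycycline-inducible IκBα–green luciferase fusion and unfused red luciferase, in 0.5% FBS medium; compounds up to 46 uM, 4 h at 37C. Green/red luminescence ratio, filter-overlap corrected, fitted to concentration-response curves.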
Glioma ERSR ind: ER stress response induction in glioma. U87-MG GRP78 promoter luciferase reporter, 16 h. Potency, µM, for the others: top-dose activation, hits mostly activators. 0.02% of 420,000 active. AID 602332; also: series mostly up to about 76 µM; % of control where 0% means no effect; nearly all actives have a fitted effect of over 35% in size
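Stably transfected U87-MG glioma cells carrying a GRP78-based luciferase sensor; 16 h compound incubation. Luminescence end-point read 10 min after Bright-Glo addition at room temperature.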
Numbers without * were called inactive; ? = inconclusive; · = no result given; ! = a repeat was not active; [ ] = remark or other dose. Only some compounds are listed: those with a hit (about 1.1% of all), similar ones and a draw of the others. Unless noted, calls follow the shape of the dose curve; as a rule, active = well fitted curve in the direction sought with a large enough effect; inconclusive = small, poorly fitted or top-dose-only effect, or another doubt; inactive = no such curve, though single readings can be large; an effect the other way counts as inactive or inconclusive. Potency is read from the fitted curve at half-maximal effect.

SMILES | ALOX12 inh | Anesthetic bind | BCR signal inh | Glioma ERSR ind
CC(C)OCCCNC(=O)c1cc(C2CC2)nc2onc(C3CCCN3)c12 (configuration not stated) | -3%[6.33 µM] | · | · | ·
NC(=O)CCC(NC(=O)C1(c2ccccc2)CCCC1)C(N)=O (configuration not stated) | 2% | · | · | ·
O=C(NCCN1CCC(n2c(=O)[nH]c3ccccc32)CC1)c1ccc(C(F)(F)F)cc1C(F)(F)F | -63% | · | · | ·
Cc1cc(=O)c2cc(C(=O)Nc3nnc(CC(C)C)s3)ccc2[nH]1 | 12% | · | · | ·
CS(=O)(=O)Nc1ccccc1CNC(=O)CCS(=O)(=O)C1CCCC1 | -27% | · | · | ·
O=C(Cn1cc2c(n1)CCCC2)N1CCOCC1 | 423% | 1% | 15% | -5%
CCCNC(=O)[C@@H]1CCCN1[C@@H](C(=O)NC)c1ccc(OC)cc1 | 10µM* | · | · | ·
COc1ccc(-c2n[nH]c(=S)n2-c2ccc(Br)cc2)cc1OC | 16µM* | -3% | -3% | -2%
Cn1ccc2c(N(Cc3ccccc3)Cc3ccccc3)cc3c(c21)C1CCC3O1 (configuration not stated) | 11µM* | · | · | -3%
Cc1cc(C)cc(NC(=S)NCCO)c1 | 14µM* | · | · | ·
COc1cc(C(=O)Nc2c(C(=O)O)[nH]c3ccc(Br)cc23)cc(OC)c1OC | 40µM* | 0% | -9% | -1%
Clc1ccc2c(NN=C3CCCC3)ccnc2c1 | 7.9µM* | · | · | ·
CC(C)(C)OC(=O)N[C@@H](Cc1c[nH]c2ccccc12)C(=O)O | · | 1% | · | -5%
CS(=O)(=O)c1cccc(OCCOc2ccc(F)cc2)c1 | 65% | · | · | ·
COc1cccc(-c2cc(C(=O)NCCC(C)n3ccnc3)[nH]n2)c1 (configuration not stated) | 61% | · | · | ·
CCNC(=S)N/N=C/c1cn(Cc2ccccc2F)c2ccccc12 | 40µM* | 2% | -6% | -2%
O=C(NCCC1CCCO1)c1cc(-c2ccncc2)nc2ccccc12 (configuration not stated) | 10% | · | · | ·
CCOC(=O)c1nn(-c2ccccc2C)c(=O)c2c(N)scc12 | ? | -21% | 1% | -1%
O=C1C(c2cc(=O)c3ccccc3[nH]2)=C(O)c2ccccc21 | -10% | -5% | ? | -7%
Cc1ccc(S(=O)(=O)NC(=O)c2ccc(-c3ccc(C)c4ccccc34)o2)cc1 | 35µM* | -3% | -1% | -3%
COc1cc(CN2CCNC(=O)C2CC(=O)NCCC2=CCCCC2)cc(OC)c1 (configuration not stated) | -17% | ? | -13% | 1%
Cc1ccc(-c2cc(C(=O)NCc3ccco3)c3ccccc3n2)cc1C | -8% | · | · | ·
CC1=C[C@@H](CNCc2cccnc2)[C@H](C(C)C)C[C@H]1Cc1nnc(-c2ccc([N+](=O)[O-])cc2)o1 | 17% | · | · | ·
COc1ccc(CNC(=S)NCc2ccc(F)cc2)cc1OC | -26% | -3% | -3% | -6%
CN(C(=O)CC1C(=O)NCCN1Cc1c(F)cccc1Cl)C1CCOCC1 (configuration not stated) | 2% | -9% | -1% | -3%
SMILES | ALOX12 inh | Anesthetic bind | BCR signal inh | Glioma ERSR ind
CC(=O)NCCNc1ncnc2ccc(-c3ccccc3Cl)cc12 | 32µM* | · | · | -2%
Fc1ccc(NC(=S)NN=Cc2ccccc2Cl)cc1 | 50µM* | · | · | 0%
c1cc(SSc2ccncc2)ccn1 | 6.3µM* | 0% | ? | 6%
N#Cc1c(C#N)c(SSc2c(C#N)c(C#N)c(N)n2-c2ccccc2)n(-c2ccccc2)c1N | 0.35µM* | · | · | -1%
COC(=O)c1c(C)cc(O)cc1O | -2% | -20% | · | 0%
CC(=NNC(=S)N1CCCCC1)c1ccccn1 | 45µM* | · | · | -3%
CCOC(=O)c1cc(NCc2ccccc2)ccc1N1CCOCC1 | 10% | · | · | ·
Nc1nc(-c2ccc(Br)cc2)cs1 | 45µM* | -17% | 19% | 7%
Cc1cccc(C)c1OCC(=O)NCc1nnc(SCC(=O)NC2CCCCC2C)n1C (configuration not stated) | 7.1µM* | -1% | ? | -3%
COc1ccccc1NC(=S)NCc1ccccc1 | ? | -9% | ? | -1%
Cc1ccc(S(=O)(=O)/N=C(/Nc2ccc([N+](=O)[O-])cc2[N+](=O)[O-])c2ccccc2)cc1 | ? | · | ? | -6%
O=C(Nc1csnn1)c1csnn1 | 10µM* | 32% | -7% | -4%
COC(=O)COc1cc(OCC(=O)OC)c2c(-c3ccccc3)cc(=O)oc2c1 | 0% | -14% | -7% | 5%
Cc1ccc(NC(=S)Nc2ccccn2)c(C)c1 | 11µM* | -4% | ? | 3%
Cc1cc2c(-c3cccc(OC(C)C)c3)nc(-c3c(C)noc3C)cc2[nH]1 | 3%[176 µM] | · | · | ·
O=C(COC(=O)C1CC2C=CC1C2)Nc1c(Br)cc([N+](=O)[O-])cc1Br (configuration not stated) | 22µM* | · | -7% | -5%
Cc1ccc(S(=O)(=O)N2CCC3(CC2)SCC(=O)N3Cc2ccco2)cc1 | 14µM* | · | · | ·
Cc1cc(-c2[nH]c3ccccc3c2C=O)c(C)s1 | -38% | · | · | ·
CN1CC(=O)N(C2CCCNC2)Cc2c(NCc3ccc4c(c3)OCO4)ncnc21 (configuration not stated) | 4.5µM* | · | · | ·
Cc1cc(CN2CCN(c3ccc(F)cc3)CC2)cs1 | ? | 3% | · | -3%
Cc1ccccc1NC(=S)NCCSc1ccc(Cl)cc1 | 45µM* | 4% | ? | -1%
Cc1ccc2nc(-c3ccco3)c(CC3CCCCC3)n2c1 | · | · | · | -1%
COCCNC(=S)N/N=C(\C)c1ccc2cc(OC)ccc2c1 | 35µM* | -10% | ? | -2%
Fc1ccccc1/C=C1\CCCC2=C1NC(=S)NC2c1ccccc1F (configuration not stated) | 32µM* | -9% | 3% | -2%
COc1ccccc1Cc1c(-c2ccc(C#N)cc2)nc2ccc(Br)cn12 | 25µM* | · | · | -2%
C=CCN1C(=O)/C(=C/c2ccc(-c3ccc(F)cc3)o2)SC1=S | 45µM* | ? | -23% | -1%
COc1ccc(SCC(=O)c2ccc(O)cc2O)cc1 | 40µM* | · | · | ·
O=C(O)Cn1cc2c(n1)CCCC2 | 20µM* | 1% | 4% | -5%
COc1ccc(Br)cc1Cn1nnc(C(=O)Nc2cc(C)ccc2OC)c1N | -35% | · | · | ·
CCOC(=O)c1cc(S(=O)(=O)Nc2ccc(OCc3ccccc3)cc2)[nH]n1 | 8.9µM* | · | · | ·
